Drawing on PubChem BioAssay AID731 (The Scripps Research Institute Molecular Screening Center, 2007), this text covers activation for 65 molecules.

Molecules are shown by their SMILES. The campaign covered roughly 200,000 compounds. About 520 (0.26%) were called active. Cut-off read from the data, not from the text of the source: active = activation above about 23%; inactive = the rest. What follows is part of a selection rich in actives, with near analogues and random picks from the rest.

Chain of Peroxisome proliferator-activated receptor gamma (Homo sapiens) (P37231 whole entry, looked up): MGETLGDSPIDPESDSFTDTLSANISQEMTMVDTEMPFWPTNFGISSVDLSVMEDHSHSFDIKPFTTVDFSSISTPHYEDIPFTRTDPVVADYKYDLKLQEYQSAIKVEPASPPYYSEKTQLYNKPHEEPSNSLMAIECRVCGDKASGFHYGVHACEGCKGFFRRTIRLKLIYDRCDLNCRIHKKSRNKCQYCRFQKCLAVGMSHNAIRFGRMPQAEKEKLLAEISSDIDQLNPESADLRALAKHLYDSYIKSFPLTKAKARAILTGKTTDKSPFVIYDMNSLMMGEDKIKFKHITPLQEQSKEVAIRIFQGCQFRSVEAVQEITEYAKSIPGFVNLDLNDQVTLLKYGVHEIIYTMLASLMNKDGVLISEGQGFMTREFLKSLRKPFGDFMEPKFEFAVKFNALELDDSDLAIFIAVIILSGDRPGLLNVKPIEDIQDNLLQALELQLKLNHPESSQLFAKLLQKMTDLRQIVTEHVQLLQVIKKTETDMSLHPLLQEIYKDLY

The experiment has as its target Peroxisome proliferator-activated receptor gamma (Homo sapiens) (UniProt P37231). The experiment is described as follows: enhancers of SRC-3 binding to PPARgamma – biochemical, primary screen (AID 731).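 Note: 0% = DMSO and 100% = reference agonist.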 Conditions: biochemical PPARgamma/SRC-3 coactivator recruitment assay; at 8 µM; hits give high values.
On to `CCOc1ccc(NC(=O)CSc2nc3ccccc3c(=O)n2Cc2cccs2)cc1`, for which the activation is -1% (inactive).

As for `CCOC(=O)c1ccc(COC(=O)CCc2nc(-c3ccccc3)c(-c3ccccc3)o2)cc1`, the activation is -0.63% (inactive). With `CCCCn1nc(C(=O)Nc2ccc(S(=O)(=O)Nc3ncccn3)cc2)c2ccccc2c1=O`, the activation is 2.84% (inactive). Under `Cc1ccc(CN(C)CC(=O)Nc2cccc([N+](=O)[O-])c2)o1` stands -1.37% (inactive). Turning to `Cc1cccc(OP(=O)(Nc2c(C)n(C)n(-c3ccccc3)c2=O)Oc2cccc(C)c2)c1`, the activation is 2.47% (inactive).

Regarding `Cn1nnnc1SCC(=O)Nc1nc2ccccc2s1`, the activation is -4.08% (inactive). Under `CCOc1ccc(/C=N/NC(=O)C(C)Sc2ccccn2)cc1OCC` (stereo not given) stands 4.85% (inactive). For the molecule `COc1ccccc1N1CCN(/N=C\C(Br)=C\c2ccccc2)CC1`, the activation was 0.45% (inactive). Under `O=C(/C=C/c1cn(-c2ccccc2)nc1-c1ccc2c(c1)OCCO2)NCCCN1CCOCC1` stands 5.25% (inactive); under `CC(=O)Oc1ccc2c(C)c(CC(C)O)c(=O)oc2c1` (stereo not given), -4.46% (inactive); under `O=C(/C=C/Nc1ccccc1)c1cnc(-c2ccccc2)s1`, -4.1% (inactive). For the molecule `CC(=O)n1cc([C@@H]2C=C(C(=O)N3CCN(Cc4ccc5c(c4)OCO5)CC3)O[C@H](OCc3ccc(CO)cc3)C2)c2ccccc21`, the activation is -1.58% (inactive). Consider `Cc1ccc2[nH]c3c(=O)n(Cc4ccccn4)cnc3c2c1`, for which the activation is 8.8% (inactive). On to `Cc1ccc(-c2cc(C(=O)N/N=C/C=C/c3ccccc3)n[nH]2)o1`, for which the activation is -0.56% (inactive). In the case of `CCN(CC)c1ccc2cc(C(=O)O)c(=O)oc2c1`, the activation was 1.62% (inactive). In the case of `CCC1(CC)NC(=O)N(CC(=O)OCC(=O)Nc2ccc(C(F)(F)F)cc2)C1=O`, the activation was -5.07% (inactive). To `Cc1ccc(-c2nc(C)sc2CC(=O)O)cc1` belongs 1.18% (inactive); to `O=C(Nc1cccc(C(F)(F)F)c1)c1cnccn1`, 12.3% (inactive). As to `Cc1ccccc1N/C(SCc1ccc(Cl)cc1)=C(/C#N)C(N)=O`, the activation was -0.24% (inactive). With `Cc1cc(C(=O)CSc2nc(N)cc(=O)[nH]2)c(C)n1CCc1ccc(Cl)cc1`, the activation is 5.4% (inactive). Under `CCn1c(=O)cc(SCC(=O)NCc2ccc3c(c2)OCO3)c2ccccc21` stands 31.8% (active); under `O=C(NCc1ccco1)c1cc(-c2cccnc2)nc2ccc(Cl)cc12`, 7.42% (inactive). As to `COc1cc(NC(=O)c2cc([N+](=O)[O-])ccc2Br)ccc1NC(=O)c1ccco1`, the activation is -4.35% (inactive).

`Cn1c(-c2sc3cc(C(F)(F)F)cnc3c2-c2ccccc2)n[nH]c1=S`: the activation is 50% (active). For the molecule `CCc1cc(C(=O)OC)c(NC(=O)CC2Sc3ccc(C(F)(F)F)cc3NC2=O)s1` (stereo not given), the activation was -4.95% (inactive). With `Cc1ccc(C2=NN(C(=O)COc3ncnc4ccccc34)C(c3ccco3)C2)cc1` (stereo not given), the activation was 6.22% (inactive). For the molecule `CCn1nc(C)c(CN2CCN(Cc3ccc(OC)c(C)c3C)C(CCO)C2)c1C` (stereo not given), the activation is -0.59% (inactive).

On to `Cc1ccc(Cl)cc1NC(=O)C1CCN(S(C)(=O)=O)CC1`, for which the activation is -1.48% (inactive). For `COC(=O)Cc1ccc(NC(=S)NCc2ccco2)cc1`, the activation was -0.79% (inactive). Regarding `Cc1ccc(S(=O)(=O)N(C)CC(=O)OCC(=O)N2CC(=O)Nc3ccccc32)cc1`, the activation is -1.93% (inactive). Under `CN(C)c1nnnn1-c1ccc(Cl)cc1` stands -1.68% (inactive); under `Brc1ccc(C2CC(c3ccccc3)=Nc3ccccc3N2)cc1` (stereo not given), 0.93% (inactive); under `COc1ccc(/C(O)=C2\C(=O)C(=O)N(Cc3ccco3)C2c2ccc(OC)cc2OC)cc1` (stereo not given), 8.22% (inactive). Consider `CCS(=O)(=O)Nc1cccc(-c2cc(-c3ccccc3)c3cc(C)ccc3n2)c1`, for which the activation is -3.81% (inactive). Consider `CC1CC(C)CN(CCC(=O)Nc2ccc3c(c2)CCC3)C1` (stereo not given), for which the activation was 6.43% (inactive). With `N/C(=N\OC(=O)c1ccc([N+](=O)[O-])cc1)c1ccccn1`, the activation is -2.22% (inactive). On to `CC(=O)c1sc2nc(SCC(=O)N3CCCCC3)[nH]c(=O)c2c1C`, for which the activation is 32.9% (active).

On to `Cc1ccc2cc(C#N)c(NCCNC(=S)NCCCN3CCOCC3)nc2c1`, for which the activation is 1.37% (inactive). Turning to `Cc1ccc(NC(=O)OCc2cncs2)cc1`, the activation is 3.15% (inactive). For the molecule `Cc1cccc(OCCNC(=O)CSc2ccc(C(F)(F)F)cc2[N+](=O)[O-])c1`, the activation was -3.57% (inactive). As for `COC(=O)c1ccccc1SC1CC(=O)N(c2cccc(C)c2)C1=O` (stereo not given), the activation is 33% (active).

Turning to `COc1cc(C(=S)N2CCOCC2)ccc1O`, the activation is 6.53% (inactive).

As to `O=C(/C=C/c1ccc(Cl)cc1Cl)NCc1ccco1`, the activation is -0.09% (inactive). To `C/C(=N\NS(=O)(=O)c1ccc(Cl)cc1)c1ccc(NC(=O)c2ccco2)cc1` belongs 7.63% (inactive).

Consider `CSCc1ccc(C(=O)Nc2cc(C)cc(C)c2)cc1`, for which the activation was -4.38% (inactive). Under `O=C(O)Cc1sc(-c2ccccc2)nc1-c1cccs1` stands 25.3% (active). Under `O=S(=O)(NC1CCCCC1)c1ccc(F)c2ccccc12` stands 7.29% (inactive). To `Cc1cc(C)cc(N(CC(=O)NCCSCc2ccco2)S(C)(=O)=O)c1` belongs 5.41% (inactive). With `COc1ccc2c(Cl)c(-c3nnco3)sc2c1`, the activation is 33.2% (active).

Turning to `O=C1C2C3C=CC(C4CC34)C2C(=O)N1c1nccs1` (stereo not given), the activation was -3% (inactive).

For `O=[N+]([O-])c1ccc(Sc2n[nH]c(-c3ccco3)n2)nc1`, the activation is 2.58% (inactive).

Take `CCOC(=O)C1CCN(C(=O)CSc2cc(=O)n(C)c3ccccc23)CC1`: the activation was 63.4% (active).

`CCOC(=O)CNC(=O)CSc1ccc2nnc(-c3cccnc3)n2n1`: the activation was -2.1% (inactive). Regarding `CC(OC(=O)CNS(=O)(=O)/C=C/c1ccccc1)C(=O)Nc1ccc(S(=O)(=O)N2CCCC2)cc1` (stereo not given), the activation is -1.83% (inactive). Consider `C/C(=N/NC(=O)C1COc2ccccc2O1)c1ccco1` (stereo not given), for which the activation is -2.9% (inactive). Consider `CCN(CC)CCCNC(=O)c1cc(-c2cccc(Cl)c2)on1`, for which the activation is -5.33% (inactive).

In the case of `Cc1cccc2cc(C#N)c(N3CCCC3)nc12`, the activation is -13.8% (inactive). As to `Cc1cccc(OCc2nnc(SCC(=O)N3CCN(C(=O)c4ccco4)CC3)n2C)c1C`, the activation was 9.2% (inactive). As for `O=C(NCc1cccs1)c1ccc(Br)o1`, the activation was 1.17% (inactive). For the molecule `CCc1nnc(NS(=O)(=O)c2ccc(NC(=S)NC(=O)/C=C/c3cccs3)cc2)s1`, the activation is 22.6% (active). With `CCOc1ccc(CCNC(=O)CSc2cc(=O)n(C)c3ccc(Cl)cc23)cc1OCC`, the activation is 10.2% (inactive). Regarding `COc1cc(CNCCN(C)C)ccc1OCc1c(F)cccc1Cl`, the activation is 2.34% (inactive). To `C=CCNC(=O)CSc1nc2sc(C)c(C)c2c(=O)[nH]1` belongs -3.68% (inactive). In the case of `Cc1ccccc1NC(=O)C(C)c1ccc(-c2ccccc2)c(F)c1` (stereo not given), the activation is -1.23% (inactive). Regarding `CC(C)NC(=O)CSc1ccccc1C(=O)NCc1ccc2c(c1)OCO2`, the activation was -3.43% (inactive).
